FLuc counter = counter-screen for miR-21 project: firefly luciferase inhibitors or activators | P08659 | purified FLuc, Km substrates, luminescence inhibition | Potency, µM (doses to about 57.5 µM), inactives show top-dose activity change, negative = inhibition, usual class: inhibitors | hit rate 6.9% among 360,000 | AID 588342;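 also: plate controls were vehicle for no effect and reference inhibitor for full effect; nearly all actives have a fitted effect of over 55% in size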
Target sequence (P08659 whole entry, looked up): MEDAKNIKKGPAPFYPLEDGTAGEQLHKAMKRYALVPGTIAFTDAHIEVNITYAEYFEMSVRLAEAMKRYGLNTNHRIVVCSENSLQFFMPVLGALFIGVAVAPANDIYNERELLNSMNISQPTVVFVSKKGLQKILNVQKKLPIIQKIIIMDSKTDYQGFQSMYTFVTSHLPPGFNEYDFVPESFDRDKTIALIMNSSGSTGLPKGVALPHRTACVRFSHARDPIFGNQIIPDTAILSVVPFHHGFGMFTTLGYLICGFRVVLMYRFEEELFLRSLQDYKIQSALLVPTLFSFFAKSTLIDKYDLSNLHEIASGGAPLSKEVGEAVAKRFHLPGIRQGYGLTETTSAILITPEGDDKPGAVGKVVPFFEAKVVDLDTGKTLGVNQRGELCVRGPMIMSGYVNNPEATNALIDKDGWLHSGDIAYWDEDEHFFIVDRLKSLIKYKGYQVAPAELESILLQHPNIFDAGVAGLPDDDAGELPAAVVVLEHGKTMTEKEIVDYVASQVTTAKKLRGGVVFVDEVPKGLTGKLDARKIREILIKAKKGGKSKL
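Purified P. pyralis luciferase (10nM final) with 10uM D-luciferin and 10uM ATP (Km levels) in 50mM Tris acetate pH 7.5, 10mM Mg acetate, 0.01% Tween-20, 0.05% BSA; qHTS 6-point titration, ~60 µM downward; luminescence read.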
SMN2 splice up = enhancers of SMN2 splice variant expression. HEK293 SMN2-luciferase splicing reporter, luminescence, 30-36 h. hit rate 2.8% among 210,000. Potency, µM (titrated, usually from 46.1 µM), for the others: at the top dose activity change, positive = activation, hits mostly activators. AID 1458; also: % of control where 0% means no effect; nearly all actives have a fitted effect of over 55% in size
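HEK293 cells carry an SMN2 […]–luciferase reporter in which exon 7 inclusion puts luciferase in frame. Cells were plated 10-12 h before compound addition, then incubated 30-36 h at 37C. ONE-Glo luminescence was read; sodium butyrate at 4.5 mM final served as control.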
ELG1 repair inh = blocks ELG1-dependent DNA repair in HEK293T cells. HEK293T ELG1-luciferase reporter, luminescence, 16 h; DNA damage induced by 5-fluorouridine. Potency, µM (highest dose often 46.1 µM), inactives show at the top dose activity change, negative = inhibition, most hits filed as inhibitors. hit rate 2.3% among 330,000; also: % is scaled to controls: 0 for no effect and ±100 for the full control effect; nearly all actives have a fitted effect of over 55% in size
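Quantitative HTS, concentration-response format. 2,000 cells/well co-treated with 5-fluorouridine and compound, 16 hr in 5% CO2 at 37 °C; ONE-Glo luminescence read after 30 min.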
Rab9 prom act = activates the Rab9 promoter; hit rate 2.8% among 320,000; Potency, µM (doses to about 9.22 µM), for the others: at the top dose activation, negative = inhibition, actives largely listed as activators; AID 485297; Huh7 Rab9 promoter-luciferase reporter, luminescence, 24 h; also: % of control where 0% means no effect; nearly all actives have a fitted effect of over 60% in size
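Luminescence from Amplite-detected luciferase (10 minutes, ambient) reports Rab9 promoter activation. Before that, stable Rab9-luciferase Huh7 cells (1500/well, reduced-serum OP-MEM I plus 10% FBS) were exposed to compound for 24 hours at 37C.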
ELG1 genotox = inducers of genotoxicity in HEK293T ELG1-luciferase cells; hit rate 1.3% among 330,000; HEK293T ELG1-luciferase reporter, luminescence, 16 h; Potency, µM (top dose mostly 46 µM), inactives show at the top dose activity change, positive = activation, usual class: activators; also: % of control where 0% means no effect; nearly all actives have a fitted effect of over 60% in size
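After overnight (16 hr) compound treatment at 37 °C, ELG1-luciferase HEK293T cells were lysed with ONE-Glo; luminescence quantified 30 min later at room temperature.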
NPC1 prom act = NPC1 promoter activation; Huh7 NPC1 promoter luciferase reporter, 24 h; Potency, µM (doses to about 9.22 µM), inactives show at the top dose activation, most hits filed as activators; hit rate 2.4% among 320,000; AID 485313; also: % of control where 0% means no effect; nearly all actives have a fitted effect of over 60% in size
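Luminescence read-out of NPC1 promoter-driven luciferase in stably transfected Huh7 cells; compounds delivered in DMSO and left 24 h at 37C, 5% CO2, qHTS titration format.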
* = called active by the depositor; ? = inconclusive; · = no result shown. The list is not random: actives were taken first. Their share in the collection is about 9.2%. Calls follow the shape of the dose curve; as a rule, active = well fitted curve in the direction sought with a large enough effect; inconclusive = small, poorly fitted or top-dose-only effect, or another doubt; inactive = no such curve, though single readings can be large; an effect the other way counts as inactive or inconclusive. Potency is read from the fitted curve at half-maximal effect.

SMILES	FLuc counter	SMN2 splice up	ELG1 repair inh	Rab9 prom act	ELG1 genotox	NPC1 prom act
O/C(=C\c1ccc2ccccc2n1)c1ccc(O)cc1O	1.5µM*	8.9µM*	?	2.2µM*	2.6µM*	1.1µM*
CCCC(=O)N1CCN(c2ccc(NC(=O)c3ccco3)cc2)CC1	1%	-9%	?	25%	9%	2%
CN(C(=O)C1CCCO1)c1nnc(-c2ccccn2)s1 (stereo not drawn)	15µM*	3%	?	25%	?	12%
Cn1c(SCC(=O)N2c3ccccc3Sc3ccc(Cl)cc32)nnc1-c1ccco1	1%	-12%	18µM*	0%	-5%	-2%
COc1ccc(/C=C/C(=O)Nc2cccc(N3CCOCC3)c2)cc1OC	27µM*	11%	?	3%	-5%	4%
Cc1cc(NC(=O)c2cc(-c3cccc(Cl)c3)on2)no1	-2%	-11%	3%	0%	6%	0%
CCOC(=O)c1cnc2c(-c3cccc(Br)c3)cnn2c1C	2.4µM*	·	?	3.5µM*	?	3.2µM*
O=C(Nc1ccc2c(c1)OCCO2)c1cccc(S(=O)(=O)N2CCOCC2)c1	?	?	?	4.5µM*	?	?
CCS(=O)(=O)Nc1ccc(-c2ccc(NS(=O)(=O)CC)c(OC)c2)cc1OC	-1%	-16%	23µM*	-1%	-2%	-2%
N#CCSc1nc2cc(C(=O)N3CCC(C(N)=O)CC3)ccc2c2nc3ccccc3n12	-15%	-8%	21µM*	-3%	-6%	-2%
O=C(NNC(=O)c1ccccc1-c1ccccc1C(=O)O)c1cccc([N+](=O)[O-])c1	0%	10%	0%	-6%	3%	-1%
O=C(NC1CCCC1)c1ccc(CSc2nc3cccnc3n2Cc2ccccc2F)cc1	-17%	·	·	·	·	·
CCCCn1cc(S(=O)(=O)c2ccc(Cl)cc2)c(=O)c2cc(F)c(N3CCCC(C)C3)cc21 (stereo not drawn)	-6%	·	·	·	·	·
COc1ccccc1N1CCN(C(=O)Nc2ccc([N+](=O)[O-])cc2)CC1	0%	5%	15µM*	-1%	-4%	2%
C=CCn1c(/N=C/c2ccc(OC)cc2)nc2ccccc21	0.43µM*	·	-6%	-2%	-2%	-5%
O=C(Nc1ccc(N2CCN(C(=O)c3ccc(Cl)cc3)CC2)cc1)c1ccc(Br)o1	-2%	-90%	21µM*	-6%	-7%	7%
Cc1cc(N/N=C/c2ccc(N(C)C)cc2)c2ccccc2n1	?	·	1%	-3%	8%	-3%
COc1ccc(NC(=O)C(Cc2c[nH]c3ccccc23)NC(=O)OC(C)(C)C)cc1 (stereo not drawn)	-7%	3%	·	·	·	·
CCN(CC)S(=O)(=O)c1ccc2oc(C(=O)NCc3ccc(F)cc3)c(C)c2c1	5%	-22%	12µM*	-7%	-8%	-4%
CCOc1ccc(Cl)cc1CN1CCOCC1	5%	-19%	0%	0%	-1%	-4%
COc1cc(NC(=O)C2CCCN(S(=O)(=O)c3cn(C)cn3)C2)cc(OC)c1 (stereo not drawn)	-1%	·	·	·	·	·
COc1ccc2nc(C)cc(Nc3ccc(N4CCN(C)CC4)cc3)c2c1	-1%	·	-6%	-25%	15%	-19%
Cc1ccc2c(c1)N(S(=O)(=O)c1ccc(CN3C(=O)c4cccnc4C3=O)s1)CCO2	0%	·	1%	-2%	-5%	3%
Cc1nc(-c2ccccc2)sc1C(=O)CSc1ccc(Br)cc1	-2%	2%	3%	1%	1%	-1%
COCCNC(=O)c1c(NC(=O)Cc2coc3cc(C)ccc23)sc2c1CCCC2	?	-20%	·	·	·	·
Cc1ccc(NC(=O)C(=O)Nc2ccc(C)cn2)nc1	-15%	22%	?	?	?	27%
O=C(Nc1ccc(N2CCN(C(=O)c3cccs3)CC2)c(Cl)c1)c1ccco1	?	-1%	21µM*	-4%	-8%	-4%
